Shiga toxin inh = inhibitors of Shiga toxin in Vero cells. Vero cells, Shiga toxin protein synthesis inhibition reporter. inhibition, % at 38.7 µM. 290,000 compounds, 9.2% hits. AID 2315; in the data active = inhibition mostly above about 28%, no sharp cut-off; inactive = mostly below about 43%; note: 0% is about no effect
Sm TGR block = S. mansoni TGR enzyme inhibition. Q962Y6. purified TGR, DTNB reduction, TNB absorbance 405 nm. Potency, µM (titrated, usually from 114 µM), for the others: top-dose activity change, negative = inhibition, most hits filed as inhibitors. 360,000 compounds, 3% hits; note: potency is the fitted concentration of half-maximal effect; % is set by controls: 0 for no effect and ±100 for the full control effect; nearly all actives have a fitted effect of over 60% in size
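TGR 20 nM + NADPH 100 uM (dispensed conc.), cpd preinc 15 min RT; start with NADPH (500 uM addition) then DTNB (15 mM addition). Kinetic TNB absorbance, 405 nm filter. Four-parameter Hill fit across titration.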
FBPA Giardia inh = blocks Giardia fructose-bisphosphate aldolase activity. A8B2U2. purified Giardia FBPA. Potency, µM (series often up to 59.6 µM), for inactives: at the highest dose activity, negative = inhibition, hits mostly inhibitors. 290,000 compounds, 0.71% hits; note: potency is the fitted concentration of half-maximal effect; % is set by controls: 0 for no effect and ±100 for the full control effect; nearly all actives have a fitted effect of over 55% in size
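Giardia FBPA (40 nM reagent) was preincubated 10 min at RT with compound (up to 57.5 uM final), then substrate plus GAPDH/TPI/NAD/arsenate coupling system with diaphorase/resazurin was added; resorufin fluorescence (525/598 nm) was read after 20 min.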
Tb PYK inh = inhibitors of Trypanosoma brucei pyruvate kinase; TbPYK enzyme, Kinase-Glo Plus ATP luminescence, 45 min; Potency, µM (doses to about 76.8 µM), for the others: top-dose activity, negative = inhibition, usual class: inhibitors; 410,000 compounds, 0.12% hits; note: potency is the fitted concentration of half-maximal effect; % is set by controls: 0 for no effect and ±100 for the full control effect; nearly all actives have a fitted effect of over 50% in size
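Enzyme and substrate buffer are dispensed first and compound is pin-transferred. ADP at 130 uM final then starts the reaction, which runs 45 min at room temperature. Detection reagent is added for 10 min before luminescence is imaged.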
Cycloheximide cs = affects cycloheximide protein synthesis inhibition readout, counter-screen; cell reporter, cycloheximide protein synthesis inhibition counterscreen; AID 2314; max response, %; 300,000 compounds, 12% hits; in the data active = max response mostly above about 13%, no sharp cut-off; inactive = mostly below about 14%; note: read at 38.3 µM for the half of the compounds with a filed dose; 0% is about no effect
LmPK inhibitor = LmPK (Leishmania mexicana) enzyme inhibition; AID 1721; Potency, µM (highest dose often 57.5 µM), for inactives: at the highest dose activity change, negative = inhibition, usual class: inhibitors; 290,000 compounds, 0.37% hits; purified LmPK, Kinase-Glo ATP luminescence, 1 h; note: potency is the fitted concentration of half-maximal effect; % is set by controls: 0 for no effect and ±100 for the full control effect
Target sequence (Q27686 whole entry, looked up): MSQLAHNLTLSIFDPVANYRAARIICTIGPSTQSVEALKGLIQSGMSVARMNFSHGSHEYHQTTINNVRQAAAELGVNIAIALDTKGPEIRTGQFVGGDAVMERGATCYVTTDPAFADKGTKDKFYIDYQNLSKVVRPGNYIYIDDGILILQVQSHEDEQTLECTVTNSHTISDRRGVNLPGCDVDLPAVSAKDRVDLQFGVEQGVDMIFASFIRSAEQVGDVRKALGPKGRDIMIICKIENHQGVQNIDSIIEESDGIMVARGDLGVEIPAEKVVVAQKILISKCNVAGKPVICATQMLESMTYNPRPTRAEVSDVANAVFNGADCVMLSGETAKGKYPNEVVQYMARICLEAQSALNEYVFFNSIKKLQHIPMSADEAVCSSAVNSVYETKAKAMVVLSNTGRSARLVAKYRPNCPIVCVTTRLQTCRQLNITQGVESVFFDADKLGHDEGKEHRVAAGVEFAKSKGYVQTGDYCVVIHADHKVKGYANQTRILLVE
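Kinase-Glo luminescence read after 1 h RT reaction of 0.1 nM LmPK with 0.5 mM PEP and 0.1 mM ADP. Activity scaled between uninhibited and enzyme-free controls.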
The depositor's hits bear a star; u = inconclusive; x = not tested or not shown; [ ] = another dose, or the depositor's remark. Shown is part of a subset that was picked to be rich in hits. Unless noted, calls come from the whole dose curve; as a rule, active = well fitted curve in the direction sought with a large enough effect; inconclusive = small, poorly fitted or top-dose-only effect, or another doubt; inactive = no such curve, though single readings can be large; an effect the other way counts as inactive or inconclusive.

SMILES	Shiga toxin inh	Sm TGR block	FBPA Giardia inh	Tb PYK inh	Cycloheximide cs	LmPK inhibitor
COc1ccc(OC)c(NC(=O)c2cc3cccc(OC)c3oc2=O)c1	x	8.3%	x	0.9%	x	x
Cc1ccc(C(=O)NCC(=O)N2CCCCCCC2)cc1	x	1.7%	x	-8.1%	x	x
CC(=O)Nc1cc(C(=O)OCC(=O)c2ccc(C)cc2)ccc1C	127.6*	1.8%	-0.2%	31.5%	85.8*	-2.7%
CC(C)N1CCc2c(sc(NC(=O)c3ccc(S(=O)(=O)N4CCOCC4)cc3)c2C#N)C1	10.4	44.7µM*	-17.2%	0.3%	-1.6	-0.7%
N/C(=N\OC(=O)CCCc1ccccc1)c1cccnc1	40.0*	3.4%	5.7%	-5.0%	21.3*	-3.3%
Cc1ccc(-n2ncc3c(Nc4cccc(Cl)c4)ncnc32)c(C)c1	x	15.2%	x	-5.9%	x	x
O=c1cc[nH]c(=S)[nH]1	x	x	15.8µM*	1.6%	x	x
O=C(O)CCC(=O)Nc1ccc(-n2ccc(C(F)(F)F)n2)cc1	42.0*	-11.1%	2.4%	-5.0%	24.7*	-1.8%
COc1ccc2c(c1)c(C(=O)N/N=C/c1cccc(Br)c1)c(C)n2C	9.7	-0.5%	19.9µM*	-6.4%	1.9	1.7%
O=C1CCC(C(=O)N2CCc3c(Cl)cccc3C2)CN1CCCN1CCOCC1 (configuration not stated)	-16.2	-27.9%	x	-5.7%	11.5	-3.0%
C=CCc1c(OC)ccc2c1c(S(=O)(=O)c1ccc(C)cc1)cn2COC	-4.8	-2.6%	-15.1%	-1.0%	-2.0	-2.2%
COc1ccc2[nH]cc(C(=O)CN(C)C)c2c1	x	x	x	4.2%	x	x
CCC(C)NC(=O)c1cnn(-c2cccc(F)c2)c1-n1cccc1 (configuration not stated)	x	8.2%	x	-9.9%[15.4 µM]	x	x
O=C(Cc1ccc(-c2ccccc2)cc1)Nc1ccccn1	88.2*	0.5%	6.9%	5.9%	39.8*	-0.4%
CCC(C)c1ccccc1NC(=S)NC(=O)c1ccco1 (configuration not stated)	-1.1	u	x	-7.8%	-3.3	-0.9%
O/N=C/c1ccnc(SCc2ccccc2)n1	64.3*	3.3%	0.4%	1.3%	31.3*	1.6%
CCCc1nn2c(=O)cc(COC(=O)c3cccc(NC(=O)COc4ccc(F)cc4)c3)nc2s1	x	-4.3%	x	-3.9%	x	x
C/C(=N\NC(=O)C(N)=O)c1ccc(O)cc1O	20.6	2.6%	11.7%	0.3%	16.2*	1.2%
O=C(NCCc1c[nH]c2ccccc12)c1ccc(S(=O)(=O)NCc2ccco2)cc1	-2.6	u	-12.0%	-0.3%	16.1*	6.6%
C/C=C1/C2C=C(C)CC1(N)c1ccc(=O)[nH]c1C2 (configuration not stated)	-3.4	x	3.8%	x	4.3	x
